Only some compounds are listed: those with a hit (about 14% of all), similar ones and a draw of the others.
HADH2 inh: blocks human hydroxyacyl-CoA dehydrogenase type II; actives 3.4% (n = 73,000); Q99714; recombinant HADH2, NADH fluorescence, beta-hydroxybutyryl-CoA; Potency, µM (highest dose often 57.1 µM), hits mostly inhibitors; also: nearly all actives have a fitted effect of over 60% in size
Target sequence (Q99714 whole entry, looked up, one chain of several): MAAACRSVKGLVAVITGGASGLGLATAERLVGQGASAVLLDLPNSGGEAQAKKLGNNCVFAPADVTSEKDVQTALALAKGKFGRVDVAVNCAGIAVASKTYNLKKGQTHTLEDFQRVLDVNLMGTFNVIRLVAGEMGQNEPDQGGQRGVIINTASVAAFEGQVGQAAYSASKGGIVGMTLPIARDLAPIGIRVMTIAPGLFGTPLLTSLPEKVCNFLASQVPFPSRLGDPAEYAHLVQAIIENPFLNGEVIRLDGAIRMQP
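Read-out: 360 nm excitation, 450 nm emission, kinetic over 4 min. Conditions: His-tagged human HADH2 20 nM, pH 9.0 Tris with Tween-20, 1 mM NAD+, 90 uM beta-hydroxybutyryl-CoA.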
CRE-bla Fsk: modulators of forskolin-stimulated CRE signaling in CHO cells. CHO CRE-bla reporter (cAMP response element driving beta-lactamase), forskolin EC10, beta-lactamase ratio. Potency, µM (highest dose often 38.2 µM), hits mostly activators. actives 2.5% (n = 71,000); active = well fitted activation curve with a large enough effect in the signal ratio, with a control signal flat, not every such curve was filed as active; inconclusive = small, poorly fitted or top-dose-only effect, or effect the other way, or a change in a side signal; the % refers to the signal ratio
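Modulation of forskolin signalling: compounds in titration series added with EC10 NKH 477 to CHO cells carrying a CRE-driven beta-lactamase reporter, 3 h, 37C. CCF4 FRET ratio (460/530 nm, ex 405 nm) gives %activity and AC50.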
A350 autofl: compounds fluorescent in Alexa 350 spectral region; actives 11% (n = 59,000); Compound autofluorescence, 340/450 nm, Alexa 350 dye-equivalents; stronger effect = higher value; max dye-equivalent concentration, M; in the data active = max dye-equivalent concentration above about 10 nM; inconclusive = mostly about 1.1 nM to 9.6 nM
4MU fluor: compound fluoresces in the 4-MU spectral region; compound autofluorescence, 340/450 nm, 4-MU equivalents; stronger effect = higher value; max dye-equivalent concentration, M; actives 11% (n = 59,000); in the data active = max dye-equivalent concentration above about 10 nM; inconclusive = mostly about 1.1 nM to 9.6 nM
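Compounds in 100 mM Tris, pH 8.0, incubated 15 min at room temperature, then fluorescence read at 340 nm excitation/450 nm emission. Signal converted to 4-MU dye-equivalent concentration using an on-plate six-point 4-MU standard curve.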
HSD17B inhib: blocks hydroxysteroid 17-beta dehydrogenase activity; Q99714; recombinant HSD17B10, NADH fluorescence kinetic; Potency, µM (titrated, usually from 57.1 µM), most hits filed as inhibitors; actives 7.6% (n = 75,000);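 also: the protocol describes HADH2 (HSD17B10) and not the HSD17B4 of the title; nearly all actives have a fitted effect of over 70% in size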
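Activity followed as NADH fluorescence increase (ex 360, em 450 nm) every 30 seconds for 4 min, using final 90 uM beta-hydroxybutyryl CoA and 1 mM NAD+. Recombinant His-tagged enzyme, 20 nM, pH 9.0 Tris buffer, 15 min compound preincubation.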
AID923: qHTS Assay for Allosteric/Competitive Inhibitors of Caspase-1: Spectroscopic Profiling in AFC Spectral Region; compound fluorescence, AFC spectral region (405/520 nm); Potency, µM (top dose mostly 57.5 µM), hits mostly activators; actives 1.1% (n = 75,000)
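Compound autofluorescence profiled at 405 nm ex/520 nm em during kinetic caspase 1 run (50 nM enzyme, 5 uM Ac-WEHD-AFC, HEPES pH 7.5, 10 mM DTT). Titration up to 57 uM; baseline from regression intercept, normalized to AFC standard curve.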
Of the large screens only hits and unclear results are named; the others gave an inactive call; ! = a repeat was not active. Unless noted, calls follow the shape of the dose curve; as a rule, active = well fitted curve in the direction sought with a large enough effect; inconclusive = small, poorly fitted or top-dose-only effect, or another doubt; inactive = no such curve, though single readings can be large; an effect the other way counts as inactive or inconclusive.

C=CCc1cccc2cc(C(=O)NC)c(=O)oc12	CRE-bla Fsk inconclusive, A350 autofl 2.5e-08M, 4MU fluor 2.3e-08M, HSD17B inhib 32µM
COCCNC(=O)c1ccccc1NC(=O)C1COc2ccccc2O1 (stereo unspecified)	A350 autofl 2e-08M, 4MU fluor 2.2e-08M
CC(=O)NCc1c(I)c(NC(C)=O)c(I)c(C(=O)O)c1I	none (no result: HADH2 inh, CRE-bla Fsk, A350 autofl, 4MU fluor)
Cc1ccc(-n2c3c(cc(C(=O)NC4CCSC4=O)c2=O)C(=O)CCC3)cc1 (stereo unspecified)	HSD17B inhib 25µM
Clc1cccc(Cl)c1-c1nnc2ccc(N3CCOCC3)nn12	CRE-bla Fsk inconclusive
CCCCN1CCC[C@@H]1CNC(=O)c1cc(C#N)c2ccccc2c1OC	none (no result: A350 autofl, 4MU fluor)
COCCNc1ncnc2ccc(-c3ccc(N(C)C)cc3)cc12	none
Cc1oc(-c2cc(Cl)ccc2Cl)cc1-c1nn2c(C)nnc2s1	CRE-bla Fsk inconclusive
CCOC(=O)NC(Nc1nc2ccccc2s1)(C(=O)OCC)C(F)(F)F (stereo unspecified)	CRE-bla Fsk inconclusive
O=C(O)c1ccc2cc[nH]c2c1	CRE-bla Fsk 0.2µM, HSD17B inhib 25.1µM
Cc1nc(NCc2ccco2)c2oc3ccccc3c2n1	CRE-bla Fsk 7.9µM
CC(=O)c1ccc(Nc2ncnc3c2oc2ccccc23)cc1	CRE-bla Fsk inconclusive, A350 autofl 3.4e-08M, 4MU fluor 3.1e-08M
Clc1cccc(-c2cc3nc4c(c(N5CCOCC5)n3n2)CCCC4)c1	HADH2 inh 32µM, CRE-bla Fsk inconclusive, A350 autofl 1.3e-07M, 4MU fluor 1.1e-07M, HSD17B inhib inconclusive
CNc1cc(NS(=O)(=O)c2ccc(N)cc2)nc(NC)n1	A350 autofl 1.5e-08M, 4MU fluor 2e-08M
Clc1ccc(CSCc2ccc(Cl)cc2Cl)c(Cl)c1	none
COc1ccc(-c2cc(C(=O)N3CCOCC3)c3cc(C)ccc3n2)cc1	HADH2 inh 32µM, A350 autofl 7.3e-07M, 4MU fluor 5.7e-07M, HSD17B inhib 25µM
C[C@@H](C(=O)Nc1ccc2ccccc2c1)[C@@H]1C[C@@]1(C)[C@@H](NC(=O)Oc1ccc(F)cc1)c1ccccc1	none (no result: A350 autofl, 4MU fluor)
COc1ccc(-c2nc3c(n2O)CCCC3=O)cc1OC	A350 autofl 1.5e-08M, 4MU fluor 1.2e-08M, HSD17B inhib inconclusive
COc1cc(-c2ccc(=O)[nH]n2)ccc1OC(F)F	CRE-bla Fsk 15.8µM!, A350 autofl inconclusive, 4MU fluor inconclusive
CC(=O)N1[C@H](Cc2ccccc2)C=C[C@]1(C)C(=O)O	HSD17B inhib inconclusive (no result: A350 autofl, 4MU fluor)
O=C(O)C(Cc1cccs1)C(=O)O	none
CCc1nc(NC(C)C)c2oc3ccccc3c2n1	CRE-bla Fsk 1.6µM, A350 autofl inconclusive
CCOc1ccc2nc(NCCNC(=O)C(C)C)c(C)cc2c1	A350 autofl 3.5e-07M, 4MU fluor 4.9e-07M, HSD17B inhib 25µM
CCOC(=O)c1c(C)[nH]c(C(=O)Cn2c(=O)oc3ccccc32)c1C	CRE-bla Fsk inconclusive, 4MU fluor 4.2e-08M
COCCn1c(=O)c(CCc2ccccc2)nc2cnc(Oc3ccccc3)nc21	CRE-bla Fsk inconclusive
CN1C(=O)CSc2ccc(NC(=O)N3CCN(c4ccccn4)CC3)cc21	CRE-bla Fsk inconclusive, HSD17B inhib 32µM
Cn1c(=O)c2c(nc(/C=C\c3cccc(Cl)c3)n2C)n(C)c1=O	HADH2 inh 4µM, A350 autofl 1.9e-07M, 4MU fluor 2.2e-07M, HSD17B inhib 0.63µM
CCN1C(=O)[C@H]2[C@H]3[C@H](O)[C@H](O)C/C(=N/O[C@@H]4O[C@@H](COC(C)=O)[C@@H](OC(C)=O)[C@@H](OC(C)=O)[C@H]4OC(C)=O)[C@H]3CC[C@@H]2C1=O	none (no result: CRE-bla Fsk, A350 autofl, 4MU fluor)
CCCCCOc1ccc(OC(=O)c2ccncc2)cc1	none

Screening results: PubChem, National Center for Advancing Translational Sciences (NCATS)
